# DT40 TDP1 no CPT = qHTS for Inhibitors of human tyrosyl-DNA phosphodiesterase 1 (TDP1): qHTS in cells in absence of CPT. 420,000 compounds, 15% hits. DT40 Tdp1-/- hTDP1 cells, no CPT, ATP luminescence, 48 h. AID 686978, 2013. Potency, µM (top dose mostly 46.2 µM), inactives show at the highest dose activity change, negative = growth inhibition, most hits filed as inhibitors; note: potency is the fitted concentration of half-maximal effect; nearly all actives have a fitted effect of over 55% in size
#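 Seeded 400 DT40-hTDP1 cells/well (vehicle DMSO, no 20 nM CPT); pinned compounds; ≥48 hr at 37 °C; CellTiter-Glo luminescence as viability measure.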
# ELG1 DNA repair = inhibitors of ELG1-dependent DNA repair in HEK293T cells | HEK293T ELG1-luciferase reporter, luminescence, 16 h; DNA damage induced by 5-fluorouridine | Potency, µM (series often up to 46.1 µM), for the others: at the top dose activity change, negative = inhibition, hits mostly inhibitors | 330,000 compounds, 2.3% hits | AID 504467; note: potency is the fitted concentration of half-maximal effect; nearly all actives have a fitted effect of over 55% in size
#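 HEK293T cells expressing luciferase-tagged ELG1 (2,000/well) received 5-Fluorouridine plus compound or DMSO for 16 hr at 37 °C. Luciferase was read by ONE-Glo luminescence after 30 min at room temperature.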
# HT1080NT lethal = kills 2HG-producing HT-1080-NT fibrosarcoma cells; 360,000 compounds, 1.6% hits; HT-1080-NT fibrosarcoma viability, CellTiter-Glo ATP luminescence, 48 h; Potency, µM (titrated, usually from 46.1 µM), inactives show at the top dose activity, negative = less viability, most hits filed as cytotoxic;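 note: NT is the 2HG producing partner of a matched IDH1 knockdown line; potency is the fitted concentration of half-maximal effect; 0% = DMSO-treated cells and -100% = media-only wells without cells; nearly all actives have a fitted effect of over 55% in size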
#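 Viability of the 2HG-overproducing fibrosarcoma line after 48 hours of compound exposure at 37 degrees C was determined by luminescence with CellTiter-Glo, and concentration-effect curves were then fitted and categorized.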
# DT40 TDP1 CPT = DT40-hTDP1 cell growth loss with CPT | chicken DT40 Tdp1-/-;hTDP1 cells + 20 nM CPT, ATP luminescence, 48 h | Potency, µM (series often up to 46.2 µM), for inactives: at the highest dose activity change, negative = growth inhibition, actives largely listed as inhibitors | 420,000 compounds, 12% hits | AID 686979; note: potency is the fitted concentration of half-maximal effect; nearly all actives have a fitted effect of over 55% in size
#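 Chicken DT40 Tdp1-/- cells stably complemented with human TDP1 were seeded at 400 cells/well in medium containing 20 nM camptothecin, exposed to pin-transferred compounds, and grown at 37 °C for at least 48 hr. Viability was read as ATP luminescence.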
# IL-1B inflam inh = inflammasome signaling inhibition, IL-1 beta readout | 360,000 compounds, 4.7% hits | activity change, % at 57.5 µM | THP-1 LPS/ATP IL-1B secretion, AlphaLISA, 16 h; stronger effect = lower value; in the data active = activity change below about -50%; inconclusive = mostly about -30% to -49%
#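 THP-1 cells pretreated 1 hr with compounds (up to 57.5 uM final), then stimulated with LPS (250 ng/mL final) plus ATP (1.25 mM final); secreted IL-1B measured by AlphaLISA after 16 hr, decreased signal indicating inhibition.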
# HT1080 IDH1KD tx = kills HT-1080 cells with IDH1 knockdown. 360,000 compounds, 2% hits. HT-1080 IDH1 knockdown viability, ATP luminescence, 48 h. Potency, µM (series often up to 46.1 µM), inactives show at the highest dose activity, negative = toxicity, hits mostly cytotoxic;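 note: potency is the fitted concentration of half-maximal effect; 0% = DMSO wells and -100% = cell-free medium wells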
#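 % activity derives from luminescence (CellTiter-Glo), normalised to DMSO and no-cell wells. HT-1080-IDH1KD cells, 750/well, had 48 h compound exposure at 37 °C.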
# * marks the source's active call; other numbers are inactive results; ? = inconclusive; / = no result given. An excerpt weighted towards active compounds, which were near 19% of everything screened. Unless noted, calls come from the whole dose curve; as a rule, active = well fitted curve in the direction sought with a large enough effect; inconclusive = small, poorly fitted or top-dose-only effect, or another doubt; inactive = no such curve, though single readings can be large; an effect the other way counts as inactive or inconclusive. Unless noted, % is set by controls: 0 for no effect and ±100 for the full control effect.
SMILES,DT40 TDP1 no CPT,ELG1 DNA repair,HT1080NT lethal,DT40 TDP1 CPT,IL-1B inflam inh,HT1080 IDH1KD tx
COc1ccccc1Cc1c(-c2cccc(Br)c2)nc2ccc(Cl)cn12,?,/,?,?,21,?
COc1ccccc1CNC(=O)c1cnc2sc(N3CCCCC3)nn2c1=O,23µM*,/,/,?,/,/
COc1ccc(Br)cc1CN(C)CC(=O)Nc1cccc(S(N)(=O)=O)c1,-28%,6%,-5%,1%,17,5%
CSc1nnc(CCNS(=O)(=O)c2ccc(Br)cc2)n1C,4%,20%,5%,4%,5,3%
CCCC1=[N+](CC(=O)c2ccccc2)CCn2c(C)ccc21,2.1µM*,0%,0%,2.9µM*,?,-24%
CC[C@@H]1C(=O)[C@H](Cc2ccccc2)[C@H]2CCCC(=O)N3CC[C@@H]1[C@@H]23,?,/,10%,-5%,10,10%
O=C(c1ccc(CS(=O)(=O)c2c(Cl)cccc2Cl)o1)N1CCCC1,-26%,-7%,-2%,?,4,3%
CCN1C(=O)c2cccc3c(N)ccc(c23)C1=O,?,0%,2%,-1%,0,-18%
O=C(/C=C/c1ccco1)NC(=S)Nc1nc(-c2ccc3ccccc3c2)cs1,4.1µM*,23%,?,3.3µM*,-5,?
CCCN1CCN(S(=O)(=O)c2ccc3c(c2)NC(=O)C(C)S3)CC1 (stereo unspecified),-24%,-3%,3%,?,73,0%
CC1C/C(=C/c2cccs2)C(=O)/C(=C/c2cccs2)C1 (stereo unspecified),?,?,-7%,-27%,-2,-6%
Cc1cccc(Oc2ccc3c(c2)Oc2ccccc2NC3=O)c1,?,/,/,16µM*,/,/
COCCn1c(=O)c(-c2ccc(Cl)cc2)nc2cnc(Oc3cccc(Cl)c3)nc21,-8%,/,/,-2%,/,/
CCOC(=O)N1CCC(NC(=O)c2cnn(-c3ccc(C)cc3)c2-n2cccc2)CC1,26µM*,/,/,?,/,/
Cc1c(C(=O)N(C)C)sc2c1c(=O)n(-c1ccc(F)cc1)c(=O)n2Cc1cc(=O)n2ccccc2n1,-2%,/,/,4%,/,/
CON(C)C(=O)CC(CNC(=O)OC(C)(C)C)c1ccc(Cl)cc1 (stereo unspecified),15µM*,3%,1%,?,4,-3%
O=C(Nc1ccccc1C(F)(F)F)N1CCCCCC1,-6%,?,20%,-4%,22,11%
Cc1ccc(-c2nc(CSc3nncn4c3cc3occc34)c(C)o2)cc1,-30%,/,/,?,/,/
COc1ccc(-n2cnnc2SCC(=O)c2cc(C)n(Cc3cccs3)c2C)cc1,-11%,-7%,-4%,-9%,-65*,1%
COc1ccc(CNC(=O)CCCn2nc(C)c3c(C)n(-c4ccc(C)cc4)nc3c2=O)cc1,9.2µM*,?,7%,?,0,14%
CC1CCC(C(C)C)C(OC(=O)Cn2nnc3c(cnn3-c3ccccc3)c2=O)C1 (stereo unspecified),?,16µM*,1%,?,27,13%
CCO[C@@H]1OC(C(=O)NCc2nc3ccccc3[nH]2)=C[C@H](c2coc3ccccc3c2=O)[C@H]1CCCO,-12%,/,-2%,-29%,-5,-11%
COc1ccc(S(=O)(=O)c2cc3cc(C(C)(C)C)cc(O)c3oc2=O)cc1,-32%,/,/,?,/,/
CCOc1cc2[nH]c(=O)n(Cc3ccc(C(=O)N4CCN(c5ccccc5)CC4)cc3)c(=O)c2cc1OCC,5.8µM*,/,/,12µM*,/,/
Cc1[nH]c(C)c(S(=O)(=O)N2CCN(c3cccc(Cl)c3)CC2)c1C(=O)N1CCCCC1,21µM*,16%,2%,21µM*,-3,-12%
SMILES,DT40 TDP1 no CPT,ELG1 DNA repair,HT1080NT lethal,DT40 TDP1 CPT,IL-1B inflam inh,HT1080 IDH1KD tx
CC(C)c1ccc(S(=O)(=O)N2CCC(C(=O)NCc3ccco3)CC2)cc1,-26%,-4%,9%,-13%,-8,3%
CCN1CCN(Cc2ccc(NC(=O)c3ccc(C)c(NC(=O)C4=NN(c5ccccc5)C(=O)C4)c3)cc2C(F)(F)F)CC1,?,16%,-8%,?,16,0%
CCOC(=O)N1CCN(S(=O)(=O)c2ccc(C)c(C)c2)CC1,?,-4%,5%,?,5,9%
CCOC(=O)c1ccc(-n2c(C)ccc2C)cc1,-5%,-2%,-3%,-11%,-14,2%
CC(=O)c1cccc(NC(=O)CN2C(=O)CCc3cc(S(=O)(=O)N4CCCCC4)ccc32)c1,-9%,/,/,-24%,/,/
COCC1CCN(C(=O)c2cc(COc3cccc4cnccc34)on2)CC1,4.1µM*,-18%,-16%,9.2µM*,-53*,-27%
CCn1c(C(=O)NCc2cc(Br)ccc2OC)cc2oc3ccccc3c21,?,/,/,23µM*,/,/
COc1ccc(CN(Cc2ccccc2)C(=O)c2ccncc2)cc1COc1ccc(NC(C)=O)cc1,11µM*,/,0%,?,/,3%
COc1cc(OC)nc(Oc2ccccc2C(=O)Oc2ccccc2Cl)n1,-17%,1%,9%,-15%,6,0%
CCCCNC(=S)N=Nc1c(O)[nH]c2ccccc12,10µM*,-6%,-4%,?,-17,?
COc1ccc(CCNCc2c(OC)ccc3ccccc23)cc1OC,?,1%,?,16µM*,?,?
CCOc1ccc(C(=O)Nc2cc(-c3nc4ccccc4[nH]3)ccc2C)cc1[N+](=O)[O-],?,23µM*,-22%,?,-50*,-22%
CC(C)(C)OC(=O)NCCc1nnc(SCc2ccc(Cl)cc2)o1,-26%,-23%,1%,0%,25,1%
Cc1cccc(Cl)c1NC(=S)NN,13µM*,-4%,3%,?,-8,2%
COc1ccc(OC2C(=O)N(c3ccc(C)c(C)c3)C2c2ccc(OC)c(OC)c2)cc1 (stereo unspecified),15µM*,?,0%,?,-7,-11%
CCOC(=O)c1ccc(S(=O)(=O)N2CCN(C3CCCC3)CC2)cc1,?,-15%,4%,?,13,7%
CCOc1ccc(CNC(=O)CN2C(=O)CSc3ccc(S(=O)(=O)N4CCOCC4)cc32)cc1,?,/,-2%,-11%,8,6%
CCCC(c1nnnn1CS(=O)(=O)c1ccc(C)cc1)N1CCN(CC)CC1 (stereo unspecified),-8%,0%,-5%,-26%,-18,2%
Cc1ccc(C(=O)CC2(O)C(=O)N(Cc3ccccc3Cl)c3ccccc32)o1 (stereo unspecified),10µM*,-17%,0%,?,2,-24%
COc1ccccc1Sc1nc(-c2ccccn2)ncc1OC,2.9µM*,23µM*,-9%,10µM*,141,?

# Source: PubChem
